PubChem BioAssay (NCI)
The panel holds about 83,000 compounds, 20% with a hit somewhere; the sample as a whole holds those more often.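 Negative percent growth values reflect cell death: -40 means 40% of the cells present at the start died, and -100 means all died.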 Unmarked numbers belong to inactive results. Active and inactive are the calls of the source. The calls were made as follows: active = growth percent below 10; inactive = the rest.

Key:
Assay in all cases: NCI-60 one-dose screen, 48 h (100 = growth as untreated, 0 = no growth, -100 = all killed)
Settings in all cases: 10 µM unless noted
DU-145 prostate = tested on: DU-145 prostate
K-562 leukemia = tested on: K-562 leukemia
MDA-MB-231 breast = tested on: MDA-MB-231 breast
RXF 393 renal = tested on: RXF 393 renal
SF-268 CNS = tested on: SF-268 CNS
SF-295 CNS = tested on: SF-295 CNS
SF-539 CNS = tested on: SF-539 CNS
UACC-257 melanoma = tested on: UACC-257 melanoma
M14 melanoma = tested on: M14 melanoma
HCT-15 colon = tested on: HCT-15 colon
HT29 colon = tested on: HT29 colon
SNB-75 CNS = tested on: SNB-75 CNS
SNB-19 CNS = tested on: SNB-19 CNS
U251 CNS = tested on: U251 CNS
PC-3 prostate = tested on: PC-3 prostate
SK-MEL-5 melanoma = tested on: SK-MEL-5 melanoma
UACC-62 melanoma = tested on: UACC-62 melanoma
LOX IMVI melanoma = tested on: LOX IMVI melanoma
SK-MEL-28 melanoma = tested on: SK-MEL-28 melanoma
MALME-3M melanoma = tested on: MALME-3M melanoma

SMILES	growth (DU-145 prostate)	growth (K-562 leukemia)	growth (MDA-MB-231 breast)	growth (RXF 393 renal)	growth (SF-268 CNS)	growth (SF-295 CNS)	growth (SF-539 CNS)	growth (UACC-257 melanoma)	growth (M14 melanoma)	growth (HCT-15 colon)	growth (HT29 colon)	growth (SNB-75 CNS)	growth (SNB-19 CNS)	growth (U251 CNS)	growth (PC-3 prostate)	growth (SK-MEL-5 melanoma)	growth (UACC-62 melanoma)	growth (LOX IMVI melanoma)	growth (SK-MEL-28 melanoma)	growth (MALME-3M melanoma)
Nc1ccc2c(c1)Cc1cc(Cl)c(Cl)cc1-2	59.9%	67.4%	52.5%	50.7%	74%	50.1%	74.2%	77%	-9.59% (active)	51.5%	93.1%	84%	46.2%	34.6%	68.5%	43.4%	63.4%	76.1%	78.6%	–
Nc1ccc2c(c1)C(=O)c1cc(Cl)c(Cl)cc1-2	100%	87.5%	79.1%	104%	93.4%	105%	87.4%	107%	104%	103%	104%	68.7%	96.6%	90.4%	74.9%	98%	77.9%	86%	122%	–
Nc1ccc2c(c1Br)Cc1ccccc1-2	106%	95.2%	74.7%	111%	86.7%	92.1%	79.4%	114%	105%	69.9%	111%	87.7%	98.9%	93.6%	83.4%	107%	91%	90.5%	121%	–
CC(=O)Nc1cc2c3c(cccc3c1)-c1ccccc1-2	97.7%	71.9%	67.5%	92.4%	39%	92.9%	39.7%	88.8%	99.6%	79.4%	108%	60.1%	91.2%	75.3%	57.9%	102%	89%	75.9%	103%	–
COC(=O)CC1=C(c2ccc([N+](=O)[O-])cc2)CCC1=O	101%	98.7%	102%	110%	101%	100%	97%	109%	109%	89.6%	107%	82%	109%	103%	91.9%	103%	100%	94.6%	109%	–
Cc1cc(-c2ccccc2)cc(C)n1	125%	98%	101%	117%	111%	101%	102%	108%	103%	105%	99%	86.1%	99.4%	103%	96.6%	106%	103%	96.9%	107%	–
C(=C1c2ccccc2-c2ccccc21)c1ccccn1	106%	19.6%	62.2%	80.6%	82.7%	71.3%	72.2%	91.1%	33.4%	42.8%	17%	62.5%	73.6%	50.4%	78.1%	78.3%	52.9%	57.2%	81%	–
COc1cc(-c2n[nH]nc2-c2ccccn2)cc(OC)c1OC	112%	90.6%	98.3%	–	114%	115%	104%	–	113%	76.8%	112%	88.1%	94.8%	106%	82.1%	102%	87.3%	98.5%	120%	90.5%
